Assay [1] can be described thus: qHTS assay to identify small molecule antagonists of the estrogen receptor alpha (ER-alpha) signaling pathway using the BG1 cell line in the presence of 0.1 nM 17-beta-estradiol - cell viability counter screen (AID 1259241). Note: nearly all actives have a fitted effect of over 40% in size. In outline:
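Cytotoxicity counter-screen: live-cell protease activity measured by fluorescence (30 min reagent step) in the same wells. Cells were VM7Luc4E2 with endogenous ER-alpha and ERE-driven luciferase, treated 22 hr at 37C alongside 0.1 nM 17beta-estradiol final.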
A general note: In qHTS, concentration-response curves come from the screen itself.

Assay [2] is described as follows: qHTS assay to identify small molecule antagonists of the androgen receptor (AR) signaling pathway using the MDA cell line in the presence of 0.5 nM R1881 - cell viability counter screen (AID 1259242). Note: nearly all actives have a fitted effect of over 45% in size. In outline: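 qHTS format. MDA-kb2 (MMTV-luc, AR/GR responsive) + cpd + 0.5 nM R1881 final, 16 hr 37C/0% CO2 → CellTiter-Fluor 30 min → fluorescence intensity.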
A short description of assay [3]: qHTS assay to identify small molecule HDAC inhibitors (AID 1259364).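 Note: wild-type HCT-116 cells with endogenous class I/II HDAC activity; top concentration of the series differs between compounds; nearly all actives have a fitted effect of over 45% in size.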 Summed up:
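Quantitative high-throughput format: overnight-seeded HCT-116 cells got compounds for 2 hr at 37C; HDAC-Glo I/II reagent added, 30 min RT, luminescence measured.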

Assay [4] in a line: qHTS assay to identify small molecule HDAC inhibitors - cell viability counter screen (AID 1259365). Note: series mostly up to about 92 µM; nearly all actives have a fitted effect of over 50% in size. In outline:
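CellTiter-Glo luminescence (30 min, room temperature) reported viability after a 2 h compound exposure at 37 C. Cells: wild-type HCT-116, 1,500 per well, seeded the night before.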

Assay [5] in a line: qHTS assay to identify small molecule agonists of the sonic hedgehog signaling (Shh) pathway - cell viability counter screen (AID 1259366). Note: nearly all actives have a fitted effect of over 50% in size. Note: potency is the fitted concentration of half-maximal effect. Summed up:
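Cytotoxicity counter screen: CellTiter-Fluor reagent added after 23 h compound exposure, then 1 h at 37C and fluorescence read. Cells were 3T3 Gli1-Luc, seeded 2,000 per well and dosed 4 h post-plating.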

Assay [6] in a line: qHTS assay to identify small molecule antagonists of the sonic hedgehog signaling (Shh) pathway - cell viability counter screen (AID 1259367). Note: nearly all actives have a fitted effect of over 55% in size. Note: potency is the fitted concentration of half-maximal effect. Summed up: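 Viability was read by CellTiter-Fluor fluorescence in the same wells, reagent added 23 hr into compound treatment and incubated 1 hr at 37C. The 3T3 Gli1-Luc reporter cells (2,000/well) received conditioned medium after compound and ran 24 hr.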

Assay [7] in a line: qHTS assay to identify small molecule agonists of the sonic hedgehog signaling (Shh) pathway (AID 1259368; calls by dose curve;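 note: NIH/3T3-derived 3T3Gli1-Luc cells carrying a stable Gli1-driven firefly luciferase reporter; series mostly up to about 92 µM; nearly all actives have a fitted effect of over 15% in size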). In outline: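 Quantitative high-throughput format using a Gli1-driven firefly luciferase reporter line derived from NIH/3T3 cells. After a 24 hr compound treatment at 37 C and 5% CO2, luminescence reported Gli1 response element activity.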
Assay [8] in a line: qHTS assay to identify small molecule antagonists of the sonic hedgehog signaling (Shh) pathway (AID 1259369; calls by dose curve; note: nearly all actives have a fitted effect of over 45% in size; note: potency is the fitted concentration of half-maximal effect). Summed up: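 Stable Gli1-Luc reporter NIH/3T3 clone; quantitative HTS in stimulated mode with conditioned medium. Luminescence measured after 24hr compound treatment at 37 C.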
Assay [9] deals with Estrogen receptor beta (Homo sapiens) (UniProt Q92731). The experiment in a line: qHTS assay to identify small molecule agonists of the estrogen receptor beta (ER-beta) signaling pathway (AID 1259377; active = well fitted activation curve with a large enough effect in the signal ratio in the repeat runs, not every such curve was filed as active; the % refers to the signal ratio). Summed up:
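Ratiometric beta-lactamase FRET read-out came after 2 h substrate loading at room temperature. It followed 16 h compound treatment at 37C of GripTite HEK293T cells carrying a UAS-bla reporter, plated in 2% charcoal-stripped FBS medium.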

Assay [10] in a line: qHTS assay to identify small molecule agonists of the androgen receptor (AR) signaling pathway in the presence of an antagonist - cell viability counter screen (AID 1259379).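 Note: MDA-kb2 human breast cancer cells carrying an MMTV luciferase reporter; series mostly up to about 92 µM; nearly all actives have a fitted effect of over 25% in size.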 In outline:
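Nilutamide-containing (3.0uM final) MDA-kb2 cultures, 3,000 cells/well, were treated with compounds across 15 concentrations. After 16 hr at 37C with no CO2, cell viability was determined by CellTiter-Fluor fluorescence in the luciferase assay wells.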

Assay [11] can be described thus: qHTS assay to identify small molecule agonists of the estrogen receptor beta (ER-beta) signaling pathway - cell viability counter screen (AID 1259380). Note: nearly all actives have a fitted effect of over 30% in size. Note: potency is the fitted concentration of half-maximal effect. Summed up: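 Steps: plate ER-beta-UAS-bla HEK293T cells, rest 6 hr; add compounds in DMSO; incubate 16 hr at 37C, 5% CO2; add FRET substrate 2 hr; add CellTiter-Glo, wait 30 min at room temperature; read luminescence.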

A short description of assay [12]: qHTS assay to identify small molecule antagonists of the estrogen receptor beta (ER-beta) signaling pathway - cell viability counter screen (AID 1259382). Note: nearly all actives have a fitted effect of over 55% in size. Note: potency is the fitted concentration of half-maximal effect. Summed up: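 Viability is scored by CellTiter-Glo luminescence (30 min, room temperature) in ER-beta-UAS-bla HEK293T wells already read for reporter fluorescence. Compound exposure lasts 16 hr at 37C alongside 1nM 17-beta-estradiol in charcoal-stripped serum medium.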

Assay [13] in a line: qHTS assay to identify small molecule agonists or antagonists of the thyroid stimulating hormone receptor (TSHR) signaling pathway - wild type cell line counter screen (AID 1259384; calls by dose curve). Summed up: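 Counter screen in untransfected Hek293: compounds (15-point titration, triplicate) plus phosphodiesterase inhibitor Ro20-1724 added after 18 h plating; 30 min RT. Intracellular cAMP via competitive d2/cryptate immunoassay, 1 h incubation.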

Assay [14] concerns the target Thyrotropin receptor (Homo sapiens) (UniProt P16473). The experiment in a line: qHTS assay to identify small molecule antagonists of the thyroid stimulating hormone receptor (TSHR) signaling pathway (AID 1259385; calls by dose curve; note: nearly all actives have a fitted effect of over 20% in size). Summed up: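 Antagonist mode: compound-treated TSHR-expressing HEK293 cells were stimulated with 1.5 ng/mL TSH (final) in presence of Ro20-1724 for 30 min at RT. HTRF cAMP detection after 1 h; each compound tested at 15 concentrations, triplicate.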

Assay [15] is described as follows: qHTS assay to identify small molecule agonists of the estrogen receptor alpha (ER-alpha) signaling pathway in the presence of an antagonist - cell viability counter screen (AID 1259386).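 Note: series mostly up to about 92 µM; cells exposed to compounds for 22 h at 37 °C before the viability read; nearly all actives have a fitted effect of over 30% in size.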 Summed up:
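In this counter screen, compound effects on VM7Luc4E2 viability were tested in the presence of the antagonist ICI-182,780 at 10.0nM final. Compounds were dosed at 15 concentrations, exposure lasted 22hr, and the CellTiter-Fluor signal was read.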

A short description of assay [16]: qHTS assay to identify small molecule phospholipidosis (PLD) inducers (AID 1259344; active = well fitted curve in the direction sought with a large enough effect; an effect the other way counts as inactive or inconclusive). Summed up: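 Phospholipid accumulation was scored by imaging: fixed, Hoechst-counterstained HepG2 cells stained with LipidTOX Red after 24 h compound exposure at 37 C. Read-outs were pit count and pit intensity per well or per cell, with amiodarone and DMSO controls.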
For assay [17], the target named is Estrogen receptor (Homo sapiens) (UniProt P03372). The experiment in a line: qHTS assay to identify small molecule antagonists of the estrogen receptor alpha (ER-alpha) signaling pathway using the BG1 cell line in the presence of 0.1 nM 17-beta-estradiol (AID 1259244). Note: nearly all actives have a fitted effect of over 50% in size. Summed up:
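Reporter is a stably transfected luciferase under four estrogen responsive elements in VM7Luc4E2 cells expressing native full-length ER-alpha; inhibition of 0.1 nM (final) 17beta-estradiol-driven signal over 22 h is read by luminescence.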

Assay [18] shares this target. The experiment in a line: qHTS assay to identify small molecule agonists of the estrogen receptor alpha (ER-alpha) signaling pathway in the presence of an antagonist (AID 1259383; calls by dose curve; note: top concentration of the series differs between compounds; nearly all actives have a fitted effect of over 15% in size). In outline: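 Readout was ERE-driven luciferase luminescence in VM7Luc4E2 cells, which express full-length ER-alpha endogenously. Compounds were tested at 15 concentrations for 22hr alongside 10.0nM ICI-182,780 (final concentration).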

Assay [19] addresses Androgen receptor (Homo sapiens) (UniProt P10275). The experiment in a line: qHTS assay to identify small molecule antagonists of the androgen receptor (AR) signaling pathway using the MDA cell line in the presence of 0.5 nM R1881 (AID 1259243). Note: nearly all actives have a fitted effect of over 50% in size. In outline:
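Antagonist mode quantitative HTS in MDA-kb2 MMTV-luciferase cells, agonist R1881 at 0.5 nM final, 16 hr exposure at 37C and 0% CO2, luminescent detection.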

The values that follow come from PubChem BioAssay (Tox21).

“And” between values parts separate entries of the source, which are not always exact repeats. Equal values may be shown once. Results filed as inconclusive are left out. The source holds several records for some structures; these can differ, active in one and inactive in another. The source made the active and inactive calls. Unless noted, calls come from the whole dose curve; as a rule, active = well fitted curve in the direction sought with a large enough effect in the repeat runs; inconclusive = weak or mixed curves; inactive = no such curve, though single readings can be large; an effect the other way counts as inactive or inconclusive.

Sequence of Thyrotropin receptor (Homo sapiens) (P16473 whole entry, looked up): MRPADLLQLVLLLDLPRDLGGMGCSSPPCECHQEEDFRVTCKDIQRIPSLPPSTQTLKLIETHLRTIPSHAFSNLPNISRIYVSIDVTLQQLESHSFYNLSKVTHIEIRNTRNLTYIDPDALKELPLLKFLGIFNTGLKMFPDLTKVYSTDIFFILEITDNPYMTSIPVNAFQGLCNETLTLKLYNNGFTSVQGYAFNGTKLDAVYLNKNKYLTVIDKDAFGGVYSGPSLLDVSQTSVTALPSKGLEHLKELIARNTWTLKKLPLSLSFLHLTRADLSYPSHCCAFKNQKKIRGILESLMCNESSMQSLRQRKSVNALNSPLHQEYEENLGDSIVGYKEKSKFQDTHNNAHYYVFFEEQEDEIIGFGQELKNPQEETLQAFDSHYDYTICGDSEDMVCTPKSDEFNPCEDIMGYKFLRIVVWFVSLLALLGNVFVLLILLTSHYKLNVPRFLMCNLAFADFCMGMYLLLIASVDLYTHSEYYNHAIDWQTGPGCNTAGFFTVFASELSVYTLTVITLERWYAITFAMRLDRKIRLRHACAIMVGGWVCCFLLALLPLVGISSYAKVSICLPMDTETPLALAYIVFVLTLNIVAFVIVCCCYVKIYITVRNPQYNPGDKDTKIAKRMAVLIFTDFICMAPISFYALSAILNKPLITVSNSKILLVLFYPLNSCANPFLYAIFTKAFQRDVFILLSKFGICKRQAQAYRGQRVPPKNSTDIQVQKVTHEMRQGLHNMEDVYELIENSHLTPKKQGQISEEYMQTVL
Sequence of Estrogen receptor (Homo sapiens) (P03372 whole entry, looked up): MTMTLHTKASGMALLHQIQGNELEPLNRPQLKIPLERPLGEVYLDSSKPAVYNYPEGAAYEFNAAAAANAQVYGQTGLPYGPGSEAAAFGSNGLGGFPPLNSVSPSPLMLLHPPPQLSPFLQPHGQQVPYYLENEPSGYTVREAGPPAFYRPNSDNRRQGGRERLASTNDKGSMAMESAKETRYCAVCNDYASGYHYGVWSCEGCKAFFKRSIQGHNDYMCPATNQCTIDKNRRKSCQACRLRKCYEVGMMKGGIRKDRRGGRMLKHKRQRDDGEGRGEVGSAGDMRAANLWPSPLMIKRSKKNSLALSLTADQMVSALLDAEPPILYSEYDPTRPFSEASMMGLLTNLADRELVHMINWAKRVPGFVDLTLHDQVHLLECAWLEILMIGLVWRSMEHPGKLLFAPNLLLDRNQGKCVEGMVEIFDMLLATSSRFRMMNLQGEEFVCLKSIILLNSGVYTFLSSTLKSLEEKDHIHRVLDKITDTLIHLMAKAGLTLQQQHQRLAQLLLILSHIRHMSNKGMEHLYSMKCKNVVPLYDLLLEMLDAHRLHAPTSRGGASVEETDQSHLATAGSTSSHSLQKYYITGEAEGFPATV
Sequence of Estrogen receptor beta (Homo sapiens) (Q92731 whole entry, looked up): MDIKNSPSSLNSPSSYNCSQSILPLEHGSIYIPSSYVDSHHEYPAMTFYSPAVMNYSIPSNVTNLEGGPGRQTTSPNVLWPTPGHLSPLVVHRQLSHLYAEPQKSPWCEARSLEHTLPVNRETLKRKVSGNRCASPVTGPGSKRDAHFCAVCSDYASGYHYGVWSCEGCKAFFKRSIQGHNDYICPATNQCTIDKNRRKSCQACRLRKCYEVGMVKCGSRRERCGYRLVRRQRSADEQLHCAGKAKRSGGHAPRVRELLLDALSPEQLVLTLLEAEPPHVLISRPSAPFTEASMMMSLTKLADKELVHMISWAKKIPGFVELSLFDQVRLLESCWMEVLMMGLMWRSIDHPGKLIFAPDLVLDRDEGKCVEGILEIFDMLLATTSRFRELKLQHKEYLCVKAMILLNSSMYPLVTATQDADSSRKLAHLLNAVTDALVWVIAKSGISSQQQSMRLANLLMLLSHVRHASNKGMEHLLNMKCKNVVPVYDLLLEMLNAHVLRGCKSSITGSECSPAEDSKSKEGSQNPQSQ
Sequence of Androgen receptor (Homo sapiens) (P10275 whole entry, looked up): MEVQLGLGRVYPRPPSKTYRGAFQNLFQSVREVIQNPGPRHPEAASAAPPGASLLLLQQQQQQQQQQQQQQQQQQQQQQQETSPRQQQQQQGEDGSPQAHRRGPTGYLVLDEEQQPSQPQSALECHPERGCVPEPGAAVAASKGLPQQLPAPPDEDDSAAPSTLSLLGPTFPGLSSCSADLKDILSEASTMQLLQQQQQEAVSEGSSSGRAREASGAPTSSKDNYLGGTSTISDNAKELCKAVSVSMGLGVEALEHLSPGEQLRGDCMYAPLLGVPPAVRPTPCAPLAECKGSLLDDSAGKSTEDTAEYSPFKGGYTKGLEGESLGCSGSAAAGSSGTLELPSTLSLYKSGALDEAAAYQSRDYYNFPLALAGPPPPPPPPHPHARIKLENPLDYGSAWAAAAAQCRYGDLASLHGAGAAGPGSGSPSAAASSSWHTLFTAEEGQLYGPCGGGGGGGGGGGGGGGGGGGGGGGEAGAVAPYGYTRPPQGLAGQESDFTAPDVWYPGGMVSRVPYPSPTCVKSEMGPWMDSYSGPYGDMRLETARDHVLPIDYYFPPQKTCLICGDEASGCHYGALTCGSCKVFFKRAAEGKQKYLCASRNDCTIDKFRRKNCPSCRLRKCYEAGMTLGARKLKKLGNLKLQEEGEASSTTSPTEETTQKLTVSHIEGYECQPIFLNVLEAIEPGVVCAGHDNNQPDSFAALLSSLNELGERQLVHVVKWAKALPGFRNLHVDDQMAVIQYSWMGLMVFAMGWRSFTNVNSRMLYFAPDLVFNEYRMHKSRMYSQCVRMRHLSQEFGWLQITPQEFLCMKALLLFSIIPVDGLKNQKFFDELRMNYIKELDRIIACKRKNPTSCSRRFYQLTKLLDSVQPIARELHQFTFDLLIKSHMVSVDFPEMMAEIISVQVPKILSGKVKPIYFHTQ

`NC1CCCCC1N` (configuration not stated): the Potency result in [1], in [2], in assay [3], in assay [4], in assay [5] and in [6] was “inactive” each time. Further, the Potency result in [7], in assay [8], in [9], in assay [10], in assay [11] and in [12] was “inactive” each time. Further, the Potency result in [13], in assay [14] and in [15] was “inactive” throughout.
For `CC[N+](CC)(CC(=O)Nc1c(C)cccc1C)Cc1ccccc1`, the Potency entry in assay [1], in [2], in assay [3], in assay [4], in assay [5] and in assay [6] was “inactive” in each case. For the same molecule, the Potency result in assay [7], in assay [8], in assay [10], in assay [11], in assay [12] and in assay [13] was “inactive” in each case. Further, the Potency entry in [14] and in [15] was “inactive” throughout. The molecule was classed as inactive in assay [16].
Regarding `O=c1n(CCCN2CCN(c3cccc(Cl)c3)CC2)nc2ccccn12`, the Potency entry in assay [1], in assay [2], in assay [3], in [4], in assay [5] and in assay [6] was “inactive” throughout. For the same molecule, the Potency result in assay [7], in [8], in assay [10], in assay [12], in assay [13] and in [14] was “inactive” each time. For the same molecule, in assay [15], the Potency result is “inactive”. Besides, the outcome in [16] was inactive. The Potency in assay [11] was 24.3 µM (active).
For the molecule `CCCCC(=O)O`, the Potency result in [1], in assay [17], in assay [3], in [4], in assay [5] and in assay [6] was “inactive” throughout. Also, the Potency entry in assay [7], in assay [8], in assay [9], in assay [10], in assay [11] and in [12] was “inactive” throughout. The Potency result in assay [18], in [13], in assay [14] and in assay [15] was “inactive” in each case. For the same molecule, the call in assay [16] was inactive.
As for `CCCOC(=O)NCCCN(C)C`, the Potency entry in [1], in assay [2], in assay [3], in assay [4], in assay [5] and in [6] was “inactive” each time. The Potency entry in assay [7], in assay [8], in [10], in [11], in [12] and in assay [13] was “inactive” throughout. In addition, the Potency entry in [14] and in [15] was “inactive” in each case.
Regarding `Cc1ccc(C(C)C)cc1`, the Potency result in assay [1], in assay [19], in [17], in assay [3], in assay [4] and in assay [5] was “inactive” in each case. Besides, the Potency entry in [6], in assay [7], in assay [8], in assay [10], in assay [11] and in assay [12] was “inactive” in each case. Also, the Potency entry in [18], in [13], in [14] and in assay [15] was “inactive” each time.
Turning to `CC(CN1c2ccccc2Sc2ccccc21)N(C)C` (configuration not stated), the Potency entry in assay [1], in [2], in [3], in [4], in assay [7] and in [9] was “inactive” in each case. Besides, the Potency entry in [10], in assay [13], in assay [14] and in assay [15] was “inactive” in each case. Also, the result in assay [16] was inactive. For the same molecule, the Potency in assay [5] was 61.8 µM (active) and 30.6 µM (active) and inactive; in assay [6] it was 27.6 µM (active) and inactive; in [8], 12.3 µM (active) and 27.3 µM (active) and 13.3 µM (active); in assay [11] it was 49.1 µM (active) and 24.3 µM (active) and 23.7 µM (active); in [12] it was 24.6 µM (active) and 21.7 µM (active) and 16.8 µM (active).
Consider `COc1ccc(N)c(OC)c1`, for which the Potency result in assay [1], in assay [2], in assay [17], in assay [3], in assay [4] and in assay [5] was “inactive” throughout. The Potency result in [7], in assay [10], in assay [12], in [18], in assay [13] and in [14] was “inactive” throughout. Further, in [15], the Potency entry was “inactive”. Moreover, the Potency in [8] was 9.31 µM (active); in assay [11], “inactive and 54.5 µM (active)”.
For the molecule `Cc1ccc(C)c(S(=O)(=O)O)c1`, the Potency result in [1], in [2], in assay [3], in assay [4], in [5] and in [6] was “inactive” throughout. Further, the Potency result in assay [7], in assay [8], in assay [10], in assay [11], in assay [12] and in assay [13] was “inactive” in each case. The Potency entry in assay [14] and in [15] was “inactive” throughout.
